High-throughput results as filed in PubChem BioAssay.
Shiga toxin inh – blocks Shiga toxin action in Vero cells | Vero cells, Shiga toxin protein synthesis inhibition reporter | inhibition, % at 38.7 µM | 290,000 tested, 9.2% active | AID 2315; in the data active = inhibition mostly above about 28%, no sharp cut-off; inactive = mostly below about 43%; note: 0% is about no effect
SARS PLP yeast – SARS-CoV PLP inhibition in yeast | S. cerevisiae expressing SARS-CoV PLpro, growth rescue | Potency, µM (series often up to 32.9 µM), without a hit: top-dose activity, positive = growth rescue, usual class: activators | 330,000 tested, 0.19% active | AID 485353; calls by dose curve; note: potency is the fitted concentration of half-maximal effect; 0% is about no effect; nearly all actives have a fitted effect of over 55% in size
CHX counter – counter-screen for Shiga toxin inhibitors: cycloheximide protein synthesis inhibition. cell reporter, cycloheximide protein synthesis inhibition counterscreen. max response, %. 300,000 tested, 12% active; in the data active = max response mostly above about 13%, no sharp cut-off; inactive = mostly below about 14%; note: read at 38.3 µM for the half of the compounds with a filed dose; 0% is about no effect
AMA1-RON2 inh – AMA1-RON2 (P. falciparum) interaction inhibition | AlphaScreen AMA1-biotinylated RON2 peptide binding | Potency, µM (top dose mostly 58.2 µM), inactives show at the highest dose activity change, negative = inhibition, most hits filed as inhibitors | 360,000 tested, 0.2% active;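 note: potency is the fitted concentration of half-maximal effect; 0% = vehicle wells and -100% = peptide control; nearly all actives have a fitted effect of over 45% in size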
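AMA1 (3D7) with his tag at 25 nM final met compounds first, then biotinylated RON2 peptide at 25 nM; detection used donor plus acceptor beads, 10 µg/mL apiece, read by AlphaScreen after 30 min at room temperature.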
AmpC inh detg – blocks E. coli AmpC beta-lactamase in detergent assay. P00811. AmpC hydrolysis of nitrocefin, absorbance 480 nm, 0.01% Triton. Potency, µM (titrated, usually from 114 µM), without a hit: at the top dose activity change, negative = inhibition, usual class: inhibitors. 370,000 tested, 0.041% active. AID 485294;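 note: potency is the fitted concentration of half-maximal effect; 0% = no-compound wells and -100% = no-enzyme wells; nearly all actives have a fitted effect of over 25% in size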
Target sequence (P00811 whole entry, looked up): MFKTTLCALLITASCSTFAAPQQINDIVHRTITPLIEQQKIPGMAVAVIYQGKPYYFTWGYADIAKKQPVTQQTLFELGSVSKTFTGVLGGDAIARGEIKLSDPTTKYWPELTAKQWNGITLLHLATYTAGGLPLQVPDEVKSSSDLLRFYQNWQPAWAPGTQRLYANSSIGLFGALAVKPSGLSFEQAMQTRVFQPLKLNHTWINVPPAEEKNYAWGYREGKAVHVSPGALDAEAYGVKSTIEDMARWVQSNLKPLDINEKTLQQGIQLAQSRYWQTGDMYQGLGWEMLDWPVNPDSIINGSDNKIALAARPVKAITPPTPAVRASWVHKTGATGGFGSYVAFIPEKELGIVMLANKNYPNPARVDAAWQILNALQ
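AmpC (5.3 nM in the dispensed reagent) in 20 mM phosphate pH 7.0 with 0.01% (detergent screen) or 0.0001% Triton X-100 was preincubated with compounds for 15 min at room temperature. Nitrocefin was then added from an 800 uM solution, and hydrolysis was followed at 480 nm.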
AmpC inh no detg – blocks E. coli AmpC beta-lactamase in detergent-free assay; AmpC nitrocefin hydrolysis, absorbance 480 nm, 0.0001% Triton; 330,000 tested, 0.52% active; Potency, µM (top dose mostly 57.1 µM), for inactives: at the top dose activity change, negative = inhibition, hits mostly inhibitors; AID 485341; P00811;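 note: potency is the fitted concentration of half-maximal effect; plate controls were no compound for no effect and no enzyme for full effect; nearly all actives have a fitted effect of over 20% in size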
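AmpC (5.3 nM in the dispensed reagent) in 20 mM phosphate pH 7.0 with 0.01% (detergent screen) or 0.0001% Triton X-100 was preincubated with compounds for 15 min at room temperature. Nitrocefin was then added from an 800 uM solution, and hydrolysis was followed at 480 nm.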
Numbers without * were called inactive; ? = inconclusive; nt = not tested or not shown. The entries come from a sample that favours hits as a whole. Unless noted, calls come from the whole dose curve; as a rule, active = well fitted curve in the direction sought with a large enough effect; inconclusive = small, poorly fitted or top-dose-only effect, or another doubt; inactive = no such curve, though single readings can be large; an effect the other way counts as inactive or inconclusive.

SMILES	Shiga toxin inh	SARS PLP yeast	CHX counter	AMA1-RON2 inh	AmpC inh detg	AmpC inh no detg
Cc1ccccc1N(CC(=O)NC1CCCC1)C(=O)C1(C)CC(=O)N=C2C=CC(Cl)=CN21 (centres undefined)	-17	-1%	3	-1%	3%	-10%
Cc1nn(-c2ccccc2)c(Cl)c1/C=N/NC(=O)c1ccccc1F	64*	-1%	37*	5%	0%	-16%
CCOc1ccc(-c2nnc(SCc3nnc(-c4ccccc4)o3)n2-c2ccccc2F)cc1	52	-4%	20*	1%	-4%	-14%
COc1ccccc1N1C(=O)[C@@H]2[C@H](C1=O)[C@H](C(=O)c1ccc(OC(C)=O)cc1)N1N=CC=C[C@@H]21	-2	0%	9	-2%	-6%	72%
Cc1cccc(N2CC(=O)N(c3cccc(C)c3)CC2=O)c1	-5	0%	6	14%	?	-15%
C=CCN1C=CC(=CC=C(C#N)C#N)C=C1	74*	0%	21*	-11%	5%	3%
CCCCNC(=O)C[C@@H]1C[C@@]2(C(=O)OC)CC(C)(C)CC=C2N(Cc2ccccc2)C1=O	nt	nt	nt	2%	nt	nt
CC(C)[C@H](NC(=O)c1ccco1)C(=O)OCc1cc(=O)n2c(n1)sc1ccccc12	2	-1%	-3	-4%	-1%	-33%
COCCn1cc(C(=O)N2CCCC(C)C2)c2c3ccccc3n(C)c2c1=O (centres undefined)	-7	-1%	-1	-9%	2%	87%
CCN(CC)C(=O)COc1ccc2oc(C)c(C(=O)OC(C)C)c2c1	-8	1%	-3	1%	3%	113%
CC1=NNC(=O)/C1=C\c1cn(-c2ccccc2)nc1-c1ccc(F)cc1	22	-5%	1	42%	2%	-22%
COC(=O)C1=C(C)NC(=O)/C1=C\c1cc(C)n(-c2ccccc2)c1C	102*	0%	35*	-22%	6%	-23%
O=C(c1ccc2nc(N3CCCCC3)sc2c1)N1CCN(c2ccccn2)CC1	11	-17%	23*	15%	?	13%
Cc1ccc(-c2sc(-c3ccccc3)nc2CC(=O)Nc2ccccc2F)cc1	-5	6%	0	-6%	-1%	-10%
CCN(CC)C1CCN(C(=O)c2cc(COc3ccccc3SC)on2)C1 (centres undefined)	-4	-6%	0	-8%	-14%	65%
COC(=O)[C@H]1C[C@@]2(O)CN(S(=O)(=O)c3ccc(C)cc3)C[C@@]2(OC(=O)NCc2ccc(OC)c(OC)c2)C[C@H]1C(=O)OC	nt	nt	nt	7%	nt	nt
CC(C)(C)C(=O)c1cn(CC(=O)NCc2ccco2)c2ccccc12	96*	0%	36*	-12%	1%	-19%
COC(=O)[C@@H](NC(=O)Nc1ccc2c(c1)OCCO2)C(C)C	8	-4%	-3	2%	?	-12%
CCc1cc2c(=O)[nH]c(-c3ccccn3)nc2s1	126*	?	89*	-14%	2%	-19%
Cn1c(Cc2cccs2)nnc1SCC(=O)N1CCc2ccccc21	12	0%	-4	14%	1%	-10%
COc1ccccc1NC(=O)Nc1ccc(Br)cn1	5	3%	-5	-1%	-11%	-18%
O=C(/C=C/c1ccc(S(=O)(=O)N2CCOCC2)cc1)OCC(=O)c1ccc([N+](=O)[O-])cc1	1	-1%	7	-11%	-4%	-27%
COc1cccc(CN(C)C(=S)Nc2ccc(C)c(C)c2)c1	-4	2%	4	-2%	6%	-31%
CCOC(=O)CNC(=O)C(Cc1ccccc1)NC(=O)OCc1ccccc1 (centres undefined)	-6	1%	-2	0%	-1%	1%
COc1c(C(=O)Nc2ccc(Br)cn2)ccc2ccccc12	76*	-4%	26*	-2%	0%	-14%
SMILES	Shiga toxin inh	SARS PLP yeast	CHX counter	AMA1-RON2 inh	AmpC inh detg	AmpC inh no detg
Cc1ccccc1Nc1nnc(SCC(=O)Nc2ccccc2[N+](=O)[O-])s1	45*	-2%	28*	0%	9%	-28%
CCOC(=O)c1[nH]c(C)c(C(=O)Nc2ccc3c(c2)OCCO3)c1C	52*	0%	48*	-10%	-12%	19%
Cc1ccc(C(=O)NNC(=S)NC(=O)c2ccccc2)cc1	nt	nt	nt	40%	nt	nt
Cc1cccc(NC(=O)c2sc(C)nc2C)c1	84*	-11%	50*	1%	0%	0%
CCNC(=S)Nc1ccc2cn[nH]c2c1	-11	10%	0	-18%	-8%	-20%
COc1ccc(OC)c(NC(=O)c2ccc3c(c2)OCO3)c1	nt	-5%	24*	-1%	-8%	-5%
Cn1cccc1-c1nc2ccc(NC(=O)c3ccco3)cc2[nH]1	56	-7%	44*	3%	?	-28%
CCCN1CCN(CCCNC(=O)c2ccc(NC(=O)C3=C(C)OCCS3)cc2)CC1	-3	6%	-6	4%	-6%	-4%
COc1ccc(N/C=C2/Sc3ccccc3NC2=O)cc1	88*	0%	44*	76%	3%	-27%
c1ccc(CCn2cnc3ccccc32)cc1	25	2%	29*	-9%	4%	-12%
COC(=O)c1ccc(C2N=C(c3cccs3)CC(c3ccccc3O)N2)cc1 (centres undefined)	100*	-19%	38*	0%	4%	-50%
O=C(/C=C/c1cccc([N+](=O)[O-])c1)Nn1c(-c2ccccc2F)nc2ccccc2c1=O	-13	2%	-1	-17%	-14%	-15%
COc1cccc(NC(=O)COc2ccccc2)c1	nt	-4%	28*	8%	-5%	-9%
CCCCCCC1(C)NC(=S)N(c2ccccc2)N1 (centres undefined)	3	-3%	7	26%	4%	-17%
O=C(Nc1nccs1)c1ccc[nH]c1=O	nt	3%	25*	8%	?	11%
COc1ccc(CCNC(=O)NCCc2c[nH]c3ccccc23)cc1OC	5	1%	-3	1%	7%	-5%
CCn1cc(/C=C(\NC(=O)c2ccccc2Cl)C(=O)N2CCOCC2)c2ccccc21	-5	2%	1	20%	-7%	107%
O=C(COc1cccnc1[N+](=O)[O-])c1ccc(Cl)s1	29	-2%	18*	-2%	-10%	?
O=C(/C=C/c1ccccc1Cl)c1ccc(O)cc1	54*	-8%	29*	-2%	-9%	-48%
Cc1cc(C)cc(Cn2ncc(Cl)c(Cl)c2=O)c1	35	-45%	36*	4%	-9%	-21%
C/C(=N\Nc1cccc(C(=O)O)c1)c1cc2ccccc2o1	198*	-7%	71*	5%	3%	-30%
O=C(Nc1ccc(Cl)cc1)N1CCSc2ccccc21	27	-2%	35*	-19%	0%	-36%
